# Reference: PubChem BioAssay (EPA / NIEHS)
# Active and inactive are the calls of the source. The calls were made as follows: active = hit-call score of the fitted dose curve at least 0.9, where 1 is the maximum; inactive = score below 0.9.
# Experiment: APR_HepG2_NuclearSize_72hr: Apredica 72-hour HepG2 Assay for Nuclear Size (AID 2282925)
# Details: high-content imaging, actives raise or lower the signal
# Method: APR_HepG2_72hr is a cell-based, multiplexed-readout assay that uses HepG2, a human liver cell line, with measurements taken at 72 hours after chemical dosing in a 384-well plate.APR_HepG2_NuclearSize_72hr is one of 10 assay component(s) measured or calculated from the APR_HepG2_72hr assay. It is designed to make measurements of cell phenotype, a form of morphology reporter, as detected with fluorescence intensity signals by HCS Fluorescent Imaging technology.Data from the assay component APR_HepG2_NuclearSize_72hr was analyzed into 1 assay endpoint. This assay endpoint, APR_HepG2_NuclearSize_72hr, was analyzed with bidirectional fitting relative to DMSO as the negative control and baseline of activity. Using a type of morphology reporter, measures of all nuclear dna for gain or loss-of-signal activity can be used to understand the signaling at the nuclear-level. Furthermore, this assay endpoint can be referred to as a primary readout, because this assay has produced multiple assay endpoints where this one serves a signaling function. To generalize the intended target to other relatable targets, this assay endpoint is annotated to the cell morphology intended target family, where the subfamily is organelle conformation.
# Cells were treated with dimethyl sulfoxide (DMSO) as a solvent control at a final concentration of 0.5% v/v or with compounds in DMSO with a resulting final DMSO concentration of 0.5% v/v. Compound treatment was done at concentrations of 0.39, 0.78, 1.56, 3.12, 6.24, 12.5, 25, 50, 100, and 200 uM in duplicate on each plate. Cells were treated with compounds for 1, 24, or 72 hr. Carbonyl […] m-chloro-phenylhydrazone (CCCP) and taxol were used as positive controls for mitochondrial function and cytoskeletal stability, respectively; DMSO served as the negative control for this experiment. Cells were fixed by the direct addition of 50 uL formaldehyde in Hank's Balanced Salt Solution (HBSS) to a final concentration of 3.7%. After incubation in the fixation medium for 30 min at room temperature (293-298 K), cells were rinsed twice with HBSS and treated with cell permeabilization buffer (16 uL of 0.5% Triton X-100) for 10 min at room temperature (293-298 K) before labeling. For mitochondrial membrane potential and mitochondrial measurements, pre-fixed cells were incubated with 50 uL of MitoTracker Red CMXRos (Invitrogen) at a concentration of 250 nM for 30 min before fixation. In the remaining cases, post-fixed cells were labeled by incubation with a multiplexed mixture of primary antibodies in HBSS for 60 min at room temperature (293-298 K) to detect immunoreactivity of c-Jun (1:500), phospho-histone H3 (1:100), phospho-histone H2A.x (1:200), p53 (1:400), alpha-tubulin (1:200) and Hoechst 33342 (2 ug/mL). Cells were labeled for multiplexed imaging on two separate plates: a) Hoechst 33342, MitoTracker Red, phospho-histone H3, and alpha-tubulin, and b) Hoechst 33342, phospho-histone H2A.x, and c-Jun. A final rinse with HBSS (50 uL) was performed before analysis. The primary and secondary antibodies for the proteins were phospho-histone H3 (rabbit anti-phospho-histone H3 and FITC-donkey anti-rabbit IgG), phospho-histone H2A.x (mouse anti-phospho-histone H2A.x and FITC-donkey anti-mouse IgG), c-Jun (rabbit anti-phospho-c-Jun and Cy3-donkey anti-rabbit IgG), p53 (sheep anti-p53 and Cy5-donkey anti-sheep IgG), alpha-tubulin (mouse anti-alpha-tubulin and Cy5-donkey anti-mouse IgG). These antibodies are available as the CellCiphr HepG2 assay kit (Millipore).Digital images of each well were captured using a Cellomics ArrayScan VTI (Thermo Scientific Cellomics) (0.8 NA objective, 0.63x optical coupler, and XF-93 filter set) at 20x magnification. The images were acquired using the autofocus feature of the ArrayScan instrument, which entails the following steps. First, the camera focuses on channel 1 (Hoechst 33342), where nuclei are identified. Second, a Z offset of 1 um is used for capturing mitochondria (MitoTracker Red). […]
Compound,outcome,AC50
Cc1cccc(N)c1N,inactive,–
CN(C)C(=O)Nc1ccc(Cl)cc1,inactive,–
CCNS(=O)(=O)C(F)(F)C(F)(F)C(F)(F)C(F)(F)C(F)(F)C(F)(F)C(F)(F)C(F)(F)F,–,105 µM (active)
OCCOCCO,inactive,–
CCCCCCCCn1sccc1=O,inactive,–
Oc1ccc2ccc3cccc4ccc1c2c34,–,69.6 µM (active)
COC(=O)Nc1nc2ccccc2[nH]1,–,9.08 µM (active)
c1ccc(NNc2ccccc2)cc1,inactive,–
O=C(Nc1ccccc1)c1ccccc1I,inactive,–
CN(C)c1ccc(C(=O)c2ccc(N(C)C)cc2)cc1,–,1.91 µM (active)
Clc1ccc(Cl)c(Cl)c1,inactive,–
CCCCC(CC)COC(=O)c1ccc(C(=O)OCC(CC)CCCC)c(C(=O)OCC(CC)CCCC)c1 (stereo not given),inactive,–
OCCCBr,inactive,–
O=[N+]([O-])C(Br)(CO)CO,–,163 µM (active)
Clc1ccccc1Cl,inactive,–
[As]#[In],inactive,–
CCN(CC)N=O,inactive,–
Nc1ccc([N+](=O)[O-])cc1,inactive,–
Oc1ccccc1Cl,inactive,–
N#CC(Br)Br,inactive,–

Compound,outcome,AC50
CC(C)(C)C(O)(CCc1ccc(Cl)cc1)Cn1cncn1 (stereo not given),inactive,–
C1=Cc2cccc3cccc1c23,inactive,–
Nc1ccc(Oc2ccc(N)cc2)cc1,inactive,–
CN(C)c1ccccc1,inactive,–
CC(C)(OOC(C)(C)c1ccccc1)c1ccccc1,inactive,–
CCOC(=O)[C@]1(c2ccccc2)Oc2ccccc2[C@@H]1N,inactive,–
ClC1=C(Cl)[C@]2(Cl)[C@H]3[C@H]([C@@H]4C=C[C@H]3C4)[C@@]1(Cl)C2(Cl)Cl,inactive,–
c1ccc(N=Nc2ccccc2)cc1,inactive,–
CCCCCCCCCCCCCN1CC(C)OC(C)C1 (stereo not given),inactive,–
CN(C)[C@@H]1C(=O)C(C(N)=O)=C(O)[C@@]2(O)C(=O)C3=C(O)c4c(O)cccc4[C@@](C)(O)[C@H]3C[C@@H]12,inactive,–
COC(=O)c1ccccc1N,inactive,–
c1ccc2c(c1)oc1ccccc12,inactive,–
ClCCOCCCl,inactive,–
Nc1ccc(Cl)cc1N,inactive,–
CS(=O)(=O)NC(=O)c1cc(Oc2ccc(C(F)(F)F)cc2Cl)ccc1[N+](=O)[O-],inactive,–
COc1cc(C=O)cc2c1[C@H](COC(N)=O)[C@]1(OC(C)=O)ON2C[C@H]2[C@@H]1N2C(C)=O,inactive,–
CO[C@@H]1[C@H](OC(=O)NC(=O)CCl)CC[C@]2(CO2)[C@H]1[C@@]1(C)O[C@@H]1CC=C(C)C,inactive,–
Cc1ccc(N=C=O)cc1N=C=O,inactive,–
CCCCCOC(=O)c1ccccc1C(=O)OCCCCC,inactive,–
C[N+](C)(C)CC1CO1 (stereo not given),inactive,–
